From the supplement of paper PMC9262897, “Low-cost anti-mycobacterial drug discovery using engineered E. coli” (Nature Communications, 2022) come the findings set out here.

Where a name gives a salt, the structure may show the parent alone. ± gives the standard deviation of the averaged measurements.

The subject of the assay is E. coli TESEC Mtb Alr. As to the kind of experiment: growth (OD600 after 10 h); higher = more growth (less inhibition). Conditions: arabinose 100 nM; compound 0.1 mM; raw OD600 reference: median of DMSO wells 0.413, cell-free background 0.052. The procedure:
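TESEC Mtb Alr E. coli (ΔaraC ΔtolC ΔentC Δalr ΔdadX, arabinose-inducible Mtb Alr) or the Alr+ wild-type control strain, grown in defined M9-fructose medium without D-alanine in 96-well plates with Prestwick library compounds at 0.1 mM and 1% DMSO. Low Alr induction is 0.1 µM arabinose and high induction is 10 mM arabinose.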
As for `CC(=O)Oc1cccc2c1C(=O)c1c(OC(C)=O)cc(C(=O)O)cc1C2=O` [Diacerein], the growth came to 0.0492 ± 0.00056. As for `COc1ccc(-c2cc(=S)ss2)cc1` [Anethole-trithione], the figure is 0.4304 ± 0.0029; as for `O=C(O)Cc1ccccc1Nc1c(Cl)cccc1Cl` [Diclofenac sodium], 0.329 ± 0.037; as for `CCN1CCC[C@H]1CNC(=O)c1c(O)c(Cl)cc(Cl)c1OC` [Raclopride], 0.395 ± 0.038.

`COc1ccc(C[C@@H]2c3cc(OC)c(OC)cc3CC[N@+]2(C)CCC(=O)OCCCCCOC(=O)CC[N@@+]2(C)CCc3cc(OC)c(OC)cc3[C@H]2Cc2ccc(OC)c(OC)c2)cc1OC` [Cisatracurium besylate] came in with a growth of 0.411 ± 0.0072.

With `CN(C)CCOC(=O)C(c1ccccc1)C1(O)CCCC1` (stereo not given) [Cyclopentolate hydrochloride], the growth turned out to be 0.4313 ± 0.0024.

Turning to `CCCCOc1ccc(C(=O)CCN2CCCCC2)cc1` [Dyclonine hydrochloride], the growth turned out to be 0.408 ± 0.0048.

Take `CC[C@H]1OC(=O)[C@H](C)[C@@H](O[C@H]2C[C@@](C)(OC)[C@@H](O)[C@H](C)O2)[C@H](C)[C@@H](O[C@@H]2O[C@H](C)C[C@H](N(C)C)[C@H]2O)[C@](C)(O)C[C@@H](C)/C(=N\OCOCCOC)[C@H](C)[C@@H](O)[C@]1(C)O` [Roxithromycin]: the growth amounted to 0.0564 ± 0.0015. In the case of `CCOC(=O)O[C@]1(C(=O)OCCl)CC[C@H]2[C@@H]3CCC4=CC(=O)C=C[C@]4(C)[C@H]3[C@@H](O)C[C@@]21C` [Loteprednol etabonate], the growth is 0.371 ± 0.017. In the case of `c1ccc2c(CC3=NCCN3)cccc2c1` [Naphazoline hydrochloride], the growth was determined as 0.41 ± 0.0069.
